In ChEMBL document CHEMBL4296182, “CO-ADD screening of NIH NCI Diversity Set V”:
For part of these data: Entries with a potency or affinity are not part of this list.

Tests used:
Staphylococcus aureus = test: Antibacterial activity against Staphylococcus aureus MRSA ATCC 43300 (CO-ADD:GP_020); MIC in CAMBH media using NBS plates, by Resazurin F(560/590); type: functional; conditions: Concentration 20 uM, ASSAY_TEST Inhibition of Bacterial Growth, detection method Resazurin, Fluorescence (ex560/em590), MEDIA CAMHB, plate type 384well, CORNING #3640, time 18 hr
Acinetobacter baumannii = test: Antibacterial activity against Acinetobacter baumannii ATCC 19606 (CO-ADD:GN_034); MIC in CAMBH media using NBS plates, by Resazurin F(560/590); type: functional; conditions: Concentration 20 uM, ASSAY_TEST Inhibition of Bacterial Growth, detection method Resazurin, Fluorescence (ex560/em590), MEDIA CAMHB, plate type 384well, CORNING #3640, time 18 hr
Escherichia coli = test: Antibacterial activity against Escherichia coli ATCC 25922 (CO-ADD:GN_001); MIC in CAMBH media using NBS plates, by Resazurin F(560/590); type: functional; conditions: Concentration 20 uM, ASSAY_TEST Inhibition of Bacterial Growth, detection method Resazurin, Fluorescence (ex560/em590), MEDIA CAMHB, plate type 384well, CORNING #3640, time 18 hr
Klebsiella pneumoniae = conditions: Concentration 20 uM; ASSAY_TEST Inhibition of Bacterial Growth; detection method Absorption (OD600); MEDIA CAMHB; plate type 384well; NBS; CORNING #3640; time 18 hr
Candida albicans = conditions: 20 µM
Cryptococcus neoformans = conditions: Concentration 20 uM; ASSAY_TEST Inhibition of Fungal Growth; detection method Resazurin; Absorption (OD600-OD570); plate type 384well; NBS; CORNING #3640

| Structure (SMILES) | Inhibition (Staphylococcus aureus) [%] | Inhibition (Acinetobacter baumannii) [%] | Inhibition (Escherichia coli) [%] | Inhibition (Klebsiella pneumoniae) [%] | Inhibition (Candida albicans) [%] | Inhibition (Cryptococcus neoformans) [%] |
| --- | --- | --- | --- | --- | --- | --- |
| CSc1nc(O)c(Nc2cccc(Cl)c2)c(O)n1 | 7.02 | 14.23 | -1.67 | 7.49 | 0 | 16.48 |
| N#Cc1nnn(-c2ccc(Cl)cc2)c1N | 17.83 | 3.74 | 11.71 | -5.78 | 0.88 | -4.67 |
| CCC(C)c1c(N)n(S(=O)(=O)c2ccc(C)cc2)oc1=O (centres undefined) | 12.19 | -9.07 | 9 | 8.85 | 1.8 | -2.18 |
| COc1ccc(Nc2cc(C)nc(N)n2)cc1 | -7.83 | -5.29 | -4.32 | 2.7 | 1.31 | -3.23 |
| CCNc1nc(Cl)nc(-c2cn(-c3ccccc3)c3ccccc23)n1 | 17.23 | 12.81 | 4.37 | 13.6 | 0.17 | -5.12 |
| Nc1nc(SCc2ccccn2)c2ncn(C3OC(CO)C(O)C3O)c2n1 (centres undefined) | 6.83 | 2.95 | 4.84 | 10.89 | -1.39 | -4.63 |
| CC(=O)NC1(C(=O)O)CCCC1 | 8.27 | -6.77 | 8.7 | 15.18 | 4.3 | 0.8 |
| Cc1cn(C2CC(O)C(CO)O2)c(=O)n(Cc2ccccc2)c1=O (centres undefined) | 4.94 | 6.87 | 7.7 | 11.99 | 1.89 | -13.31 |
| CCSc1nc(C)c(C)c(O)n1 | -7.95 | -12.73 | 10.67 | 6.61 | 2.45 | -10.18 |
| CC(C)c1ccc(-c2nc3ccccc3s2)cc1 | 16.1 | 2.02 | 4.01 | 12.27 | 8.12 | -7.1 |
| Cc1cc(N(C)C)ccc1/N=N/c1ccc2ncccc2c1 | 1.18 | -8.44 | 5.41 | 5.32 | 3.26 | -12.5 |
| CCOC(=O)Cc1cc(O)c2cc(C)ccc2n1 | 11.68 | -4.86 | 11.33 | 2.93 | -1.04 | -11.29 |
| NNC(=O)CNC(=O)Nc1nnc(S)s1 | 1.09 | 15.79 | -4.75 | 16.78 | 2.5 | -8.13 |
| CCN1CCC(Nc2ccnc3cc(Cl)ccc23)CC1 | 11.96 | -0.07 | -4.98 | 16.53 | 2.51 | -6.53 |
